D1 agonist – human D1 receptor agonism. HEK293 T-REx D1 cells, calcium flux, agonist mode. activation, % at 2 µM. actives 1% (n = 360,000). P21728; in the data active = activation above about 30%
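Inducible HEK293 T-REx D1 cells, force-coupled to calcium signalling, were plated at 4000 cells/well with tetracycline and held overnight at 30 C. After no-wash calcium dye loading, compound-evoked calcium rise over 180 s flagged agonists.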
D1 antag – human D1 dopamine receptor antagonism | P21728 | HEK293 TREx D1 cells, calcium flux, dopamine EC80; stronger effect = lower value | actives 3.2% (n = 360,000) | activity change, negative = inhibition, % at 10 µM; in the data active = activity change below about -30%
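Compound effects on dopamine-evoked calcium signalling were measured in tetracycline-induced HEK293 Trex D1 cells. Dopamine at EC80 followed a 180 s compound pre-read, and fluorescence was tracked kinetically for 180 s more.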
D3 antag – antagonists of human D3 dopamine receptor. actives 2.5% (n = 360,000). AID 652054. max response, negative = inhibition, %. D3R cells, DiscoveRx beta-arrestin luminescence, antagonist mode; stronger effect = lower value. P35462; in the data active = max response below about -50%; inconclusive = no clear call, values can overlap the other calls
Target sequence (P35462 whole entry, looked up): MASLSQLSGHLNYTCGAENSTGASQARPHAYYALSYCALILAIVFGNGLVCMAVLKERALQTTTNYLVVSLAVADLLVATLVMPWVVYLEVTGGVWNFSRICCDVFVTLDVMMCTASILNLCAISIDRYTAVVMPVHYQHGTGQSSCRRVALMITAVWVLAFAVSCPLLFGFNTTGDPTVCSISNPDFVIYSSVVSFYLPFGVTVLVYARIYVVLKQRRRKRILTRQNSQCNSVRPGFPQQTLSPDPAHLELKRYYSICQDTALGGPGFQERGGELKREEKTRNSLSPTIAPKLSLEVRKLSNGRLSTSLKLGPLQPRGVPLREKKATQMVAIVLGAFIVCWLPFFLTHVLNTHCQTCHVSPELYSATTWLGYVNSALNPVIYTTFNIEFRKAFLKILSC
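Cells plated overnight at 1500 cells/well, then exposed to library compounds with dopamine controls for 90 minutes at 37 degrees C. DiscoveRx reagent added for 30–60 minutes at room temperature; luminescence read, quantitative HTS format.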
D1 PAM – potentiators of human D1 dopamine receptor | P21728 | HEK293 TREx D1 cells, calcium flux, dopamine EC20 potentiation | potentiation, % at 10 µM | actives 0.036% (n = 360,000); in the data active = potentiation above about 30%
DRD3 agonist – agonists of human D3 dopamine receptor | P35462 | D3R DiscoveRx beta-arrestin cells, luminescence, 90 min | max activation, % | actives 0.58% (n = 410,000) | AID 652048; in the data active = max activation above about 30%
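Agonist mode: compounds and dopamine controls were applied to plated cells for 90 min at 37 degrees C after an overnight attachment at 1500 cells/well. Luminescent read-out followed 30 - 60 minutes at room temperature with DiscoveRx detection reagent.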
Hits are given with their value; - = inactive; ? = inconclusive; . = not tested or not shown. Most compounds without a hit are left out; they make up all but 6% or so of the library.

SMILES | D1 agonist | D1 antag | D3 antag | D1 PAM | DRD3 agonist
CCOC(=O)c1sc2ncn(CC(=O)Nc3ccc(C)cc3C)c(=O)c2c1C | - | - | . | - | -
C=C[C@@H]1c2ccccc2N(S(=O)(=O)c2ccc(C)cc2)[C@H](c2ccccc2C(F)(F)F)C1(C#N)C#N | - | - | - | - | -
CCC(Sc1nc(C)cc(C)n1)C(=O)Nc1cc(C)on1 (stereo not drawn) | - | - | -52.8 | - | -
COc1ccc(C(=O)c2c(-c3ccc(OC)cc3)oc3ccccc23)cc1 | - | . | -63 | - | -
O=C(Nc1ccccc1)C1=C[C@H](c2csc3ccccc23)C[C@H](OCc2ccc(CO)cc2)O1 | - | - | - | - | 36
O=C1C=C(c2ccc3ncccc3c2)C[C@@H](c2ccc3c(c2)OCO3)C1 | - | - | ? | - | -
CC(=O)c1cccc(CN2CCN(Cc3ccc(F)cc3)C(CCO)C2)c1 (stereo not drawn) | - | - | ? | - | -
O=C(CCN1CCN(c2ccccc2F)CC1)Nc1ccccc1Cl | - | - | ? | - | -
O=C(O)C1(C(=O)O)CCC2(CCCCC2)CC1 | . | . | - | . | -
COCCCNCCOc1cc(C(C)C)ccc1C | - | - | -66.3 | - | -
Cn1c(Cc2nc(-c3cnccn3)no2)nnc1SCC(=O)Nc1ccccc1 | - | -87.5 | - | - | -
O=C(NC(c1ccc(Cl)cc1)c1cccnc1)C1CCN(CCOc2ccc(Cl)cc2Cl)CC1 (stereo not drawn) | . | . | ? | . | -
Cc1ccc(-c2cc(-c3ccccc3)c(C#N)c(SCC(O)CS(=O)(=O)Cc3ccccc3)n2)cc1 (stereo not drawn) | - | -38.7 | . | - | -
COc1ccc(NS(=O)(=O)c2cc(NC(=O)c3ccccn3)ccc2OC)cc1Br | . | . | -51 | . | -
CCOC(=O)N1CCN(c2ccc(C(=O)c3ccccc3)cc2F)CC1 | - | -41.7 | - | - | -
Cc1nc2[nH]onc2c2nccc(=O)c12 | - | -38.6 | ? | - | -
CS(=O)(=O)NCCCNc1ccc(Cl)cc1[N+](=O)[O-] | - | - | -50.5 | - | -
O=C(CC1CC2CCC1C2)N1CCN(S(=O)(=O)c2ccccc2F)CC1 (stereo not drawn) | - | - | - | - | -
COc1ccc(C(=O)NC2CC3CCCC(C2)N3Cc2ccccc2)c(OC)c1 (stereo not drawn) | - | - | -89 | - | -
Cc1cc(C)cc(OCC(=O)OCc2cc([N+](=O)[O-])cc3c2OCOC3)c1 | . | . | - | . | -
CN(C)CC#CCCCCCCC#CCN(C)C | - | - | . | - | .
COc1ccc(OC)c(NC(=O)C2(C)CCN2Cc2ccccc2OC(F)F)c1 (stereo not drawn) | . | . | - | . | 92
Cc1ccc(-c2csc(NC(=O)/C=C/c3cccs3)n2)cc1C | - | -78.8 | - | - | -
CC(=O)Nc1cc(-c2cccc(F)c2)cn2c(-c3ccc(F)c(Cl)c3)cnc12 | . | . | - | . | -
S=C(NCc1cccnc1)Nc1ccc(Cl)c(Cl)c1 | - | -46 | - | - | -
SMILES | D1 agonist | D1 antag | D3 antag | D1 PAM | DRD3 agonist
CCOc1ccc(CN2C(=O)c3ccccc3C2C(=O)NC(C)CC)cc1OC (stereo not drawn) | - | - | -63 | - | -
CC(C(=O)Nc1ccc2c(c1)OCO2)c1ccc([N+](=O)[O-])cc1 (stereo not drawn) | 112.4 | - | - | - | -
CCOCCCN(C)C1CCN(C(=O)c2oc3ccccc3c2NC(=O)COc2ccc(F)cc2)CC1 | - | - | - | - | -
COc1ccc(N=C(N)SCc2ccccn2)cc1 | - | -42.8 | - | - | -
CCCCCCC1CC(CSC(=N)N)OC1=O (stereo not drawn) | - | - | -58.6 | - | -
O=C(NCc1ccc(F)cc1)C1CC(=O)N(C2CCCCCCC2)C1 (stereo not drawn) | - | - | - | - | -
Cc1cc(NC(=O)CSc2nnc(C)n2C)no1 | - | - | - | - | -
O=C(c1ccc(C(F)(F)F)cc1)C1CCCN(Cc2cccn2-c2ncccn2)C1 (stereo not drawn) | - | - | - | - | -
COc1ccc(OC)c(CN2CCCC(C(=O)c3ccccc3SC)C2)c1 (stereo not drawn) | - | - | ? | - | -
COc1cccc(Nc2sc(C(=O)c3ccc(F)cc3)c(N)c2C(=O)NCc2ccc(C)cc2)c1 | - | - | . | - | -
Cc1cccc(CNC(=O)Cn2nc(C)c3nn(-c4ccc(Cl)cc4)c(C)c3c2=O)c1 | - | - | . | - | -
COc1ccc2nc(NC(=O)c3cc(=O)c4cc(C)cc(C)c4o3)sc2c1 | - | - | . | - | -
COc1ccc(-n2nnc(-c3nsc(NC(=O)c4cccs4)n3)c2C)cc1OC | - | - | . | - | -
O=S(=O)(Nc1cccnc1)c1cccc2ccccc12 | - | - | . | - | .
O=C(NCc1ccccn1)c1ccc2c(=O)n(CCc3ccccc3)c(=O)[nH]c2c1 | - | -54 | - | - | -
N#CC1=C2SCC(O)(c3ccccc3)N2C(=O)CC1c1cccs1 (stereo not drawn) | 63 | - | - | - | -
O=C(CCl)Nc1ccccc1Sc1ccc(Cl)cc1 | - | - | ? | - | -
COc1ccc(NC(=O)c2ccc3[nH]c(C)c(C)c3c2)c(OC)c1 | - | - | -53 | - | -
O=C(NN=C1CCCC1)c1sc2ccccc2c1Cl | - | - | - | - | -
Cc1csc(CNC(=O)C2CCC(=O)N(CCCc3ccccc3)C2)n1 (stereo not drawn) | - | - | - | - | -
Cc1ccc2cc(CCNC(=O)c3cccs3)c(=O)[nH]c2c1C | - | -31 | - | - | -
Cc1ccc(CN2CCCn3nc(C(=O)NCc4cc(C)ccc4C)cc3C2=O)cc1 | - | - | . | - | -
CCCOc1ccc(Br)cc1CSC(=N)N | 48.8 | - | - | - | -
O=C(N=c1ccn(-c2nc3ccccc3nc2NS(=O)(=O)c2ccccc2)cc1)c1ccccc1Cl | 38.3 | - | - | - | -
CCCC(=O)C1=C(c2ccc(C)cc2)N(C(=O)CCC)n2cnnc2S1 | - | . | . | - | -
SMILES | D1 agonist | D1 antag | D3 antag | D1 PAM | DRD3 agonist
CN(C)CCOc1ccccc1Cc1ccccc1 | - | - | -75 | - | -
O=C(CNC1CCN(Cc2ccccc2)CC1)Nc1ccc(S(=O)(=O)N2CCCCC2)cc1 | - | - | -82 | - | -
CCc1ccc(-c2nc(CN3CCC(C(=O)NCc4ccc(F)cc4)CC3)c(C)o2)cc1 | 33.3 | - | - | - | -
N#Cc1cn(CC(=O)N2CCCC2)c2ccccc12 | - | - | - | - | -
CCc1ccc(NC(=S)NC2CC3CCCC(C2)N3Cc2cccs2)cc1 (stereo not drawn) | - | -80.7 | -70.2 | - | -
COc1cc(Cn2c(=O)sc3ccccc32)ccc1OCCC(C)C | - | - | . | - | -
Cc1cc(N2CCC(C(=O)Nc3ccc(F)cc3C)CC2)n2nc(C)c(-c3ccc(Cl)cc3)c2n1 | - | - | . | - | -
Cc1ccc(-c2cnc(C(O)c3cc(F)cc(Cl)c3)[nH]2)cc1 (stereo not drawn) | . | . | - | . | -
CC(=O)N1c2ccccc2C(C)(c2ccc(C)cc2)CC1(C)C (stereo not drawn) | 56 | - | . | - | -

Compound activity from PubChem BioAssay.
